# Measurements: PubChem BioAssay
# Records with an inconclusive call do not appear. The source made the active and inactive calls.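 Rule for the calls, unless noted: active = normalized viability below 100% at a tested concentration; inactive = the rest.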
# Columns and labels:
# [1] = growth inhibition of DIPG glioma cells, dose response, cell-based, SU-DIPG-XVII, MIPE5.0, CellTiter-Glo, qHTS (AID 1347060; cut-off not given, nearly all actives have AC50 up to about 26 µM;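 note: cells exposed to compound for 48 hours before viability readout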); conditions: SU-DIPG-XVII viability, CellTiter-Glo ATP luminescence
# [2] = growth inhibition of DIPG glioma cells, dose response, cell-based, JHH-DIPG-1, MIPE4.0, CellTiter-Glo, qHTS (AID 1347062; cut-off not given, nearly all actives have AC50 up to about 27 µM;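 note: cells exposed to compound for two days before readout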); conditions: JHH-DIPG-1 viability, CellTiter-Glo ATP luminescence
# [3] = growth inhibition of DIPG glioma cells, dose response, cell-based, SU-DIPG-IV, MIPE4.0, CellTiter-Glo, qHTS (AID 1347063; cut-off not given, nearly all actives have AC50 up to about 30 µM;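 note: compound exposure lasted 48 hours before the viability readout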); conditions: SU-DIPG-IV viability, CellTiter-Glo ATP luminescence
# [4] = viability loss in pontine glioma line – cell-based, SU-DIPG-XXV, MIPE5.0, CellTiter-Glo, qHTS, dose response (AID 1347065; cut-off not given, nearly all actives have AC50 up to about 26 µM;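 note: cells exposed to compound for 48 hours before ATP readout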); conditions: CellTiter-Glo ATP luminescence
# [5] = JHH-DIPG-1 glioma cell viability, MIPE5.0 library, CellTiter-Glo luminescence, qHTS (AID 1347067; cut-off not given, nearly all actives have AC50 up to about 26 µM;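 note: cells exposed to compound for 48 hours before readout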); conditions: JHH-DIPG-1 glioma viability, CellTiter-Glo ATP luminescence
# [6] = sensitizers of A549 cells to miR-34 induction, primary screen, imaging, A549 dox-inducible miR-34, nuclei and caspase counts (AID 1347080;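 active = compounds whose cell count with miR-34 switched on is under 0.7 times the count with it off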); conditions: A549 miR-34 inducible, Hoechst nuclei count, 48 h
# [7] = survival rescue of mitochondrial mutant cells in low glucose, primary screen, MELAS cybrids, Rieske KO mouse fibroblasts, CellTiter-Glo (AID 1508586;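 active = mean z-score across replicates of 1.96 or higher in either the MELAS or the Rieske mutant cell line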;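 note: z relative to plate mean and SD of compound and empty wells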)
# [8] = LFS_MB_P medulloblastoma growth inhibition, cell-based, chromothripsis tumors, cisplatin or BGB combos (AID 1671449; in the data active = inhibition above about 80%;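 note: cells exposed for 96 hours; 0% = vehicle DMSO and 100% = killing by high DMSO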); conditions: LFS_MB_P medulloblastoma cells
# [9] = HDN33 neuroblastoma growth inhibition, cell-based, chromothripsis tumors, cisplatin or BGB combos (AID 1671450; in the data active = inhibition above about 80%;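 note: cells exposed to compound for four days; 0% = vehicle DMSO and 100% = cell killing by high DMSO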); conditions: HDN33 neuroblastoma cells, stronger effect = higher value
# [10] = ICB984 medulloblastoma cell growth inhibition, synergistic combos for chromothripsis tumors, cisplatin or BGB combos (AID 1671451; call rule not given here;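 note: cells exposed for 96 hours before readout; 0% = vehicle DMSO and 100% = killing by high DMSO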); conditions: ICB984 medulloblastoma cells, drug combinations, stronger effect = higher value
# [11] = HTB85 osteosarcoma cell growth inhibition, synergistic combos for chromothripsis tumors, BGB or cisplatin IC20 combos (AID 1671453; in the data active = inhibition above about 80%;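 note: cells exposed for 96 hours before readout; 0% = vehicle DMSO and 100% = high DMSO killing control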); conditions: HTB85 osteosarcoma cells, drug combinations, stronger effect = higher value
# [12] = MDA-MB-436 breast carcinoma cell growth inhibition, synergistic combos for chromothripsis tumors, BGB or cisplatin combos (AID 1671458; call rule not given here;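 note: cells exposed for 96 hours; 0% = vehicle DMSO and 100% = killing by high DMSO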); conditions: MDA-MB-436 breast carcinoma growth inhibition, drug combinations, stronger effect = higher value
# [13] = growth inhibition of BT084 medulloblastoma cells, cell-based, ICGC_MB145, cisplatin and BGB IC40 combos (AID 1671461; in the data active = inhibition above about 80%;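 note: cells exposed to drugs for 96 hours; 0% = vehicle DMSO and 100% = high DMSO full killing control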); conditions: drug combinations, stronger effect = higher value
# [14] = growth inhibition of RCMB18 medulloblastoma cells, cell-based, cisplatin and BGB IC40 combos (AID 1671462; in the data active = inhibition above about 80%;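 note: cells exposed to compound for four days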); conditions: stronger effect = higher value
# [15] = growth inhibition of CRL1545 osteosarcoma cells, cell-based, cisplatin and BGB IC20 combos (AID 1671464; in the data active = inhibition above about 80%;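 note: cells exposed to compound for 96 hours before readout; 0% = vehicle DMSO and 100% = high DMSO killing control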); conditions: stronger effect = higher value
# [16] = SU-DIPG-VI glioma cell viability, MIPE4.0 library, CellTiter-Glo luminescence, qHTS (AID 1347066; cut-off not given, nearly all actives have AC50 up to about 30 µM;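 note: cells exposed to compound for 48 hours before readout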); conditions: CellTiter-Glo ATP luminescence
# [17] = SU-DIPG-XXV glioma cell viability, MIPE5.0 library, qHTS (AID 1347068; cut-off not given, nearly all actives have IC50 up to about 30 µM;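 note: cells exposed to compound for 48 hours before viability readout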)
# [18] = ovarian cancer cell viability with rucaparib, profiling panel, oncology-focused library, rucaparib conditional (AID 1508598); conditions: patient-derived ovarian cancer cells, CellTiter-Glo viability, 144 h, stronger effect = lower value
# [19] = stronger effect = lower value, cell number ratio, induced over uninduced
# [20] = measured here: relative caspase fold change +Dox/-Dox
# [21] = measured here: total cells with miR-34 induction, stronger effect = lower value
# [22] = measured here: total cells without miR-34 induction
# [23] = MELAS cybrid survival, CellTiter-Glo 48 h, stronger effect = higher value
# [24] = Rieske KO mouse fibroblast survival, CellTiter-Glo 72 h
# [25] = measured here: with BGB IC20 combination, at 0.5 µM
# [26] = measured here: with cisplatin IC20 combination, at 0.5 µM
structure (smiles),measurement,setting,value
Cc1ccc2nc(NCCN)c3ncc(C)n3c2c1,AC50,[1],8.33 µM (active)
same,AC50,[2],2.35 µM (active)
same,AC50,[3],20.9 µM (active)
same,AC50,[4],8.33 µM (active)
same,AC50,[5],13.2 µM (active)
same,fold change,[6]; [19],1.09 (inactive)
same,fold change,[6]; [20],0.561
same,cell count,[6]; [21],6190
same,cell count,[6]; [22],5680
same,z-score,[7]; [23],-0.409 (inactive)
same,z-score,[7]; [24],-2.24
same,inhibition,"[8]; at 0.5 µM, stronger effect = higher value",11.2% (inactive)
same,inhibition,"[8]; measured here: combination with BGB IC20, at 0.005 µM",0.796%
same,inhibition,"[8]; measured here: combination with BGB IC40, at 0.005 µM",-31.1%
same,inhibition,"[8]; measured here: combination with BGB IC40, at 0.05 µM",-6.91%
same,inhibition,"[8]; measured here: combination with cisplatin, at 0.5 µM, stronger effect = higher value",74.2%
same,inhibition,"[8]; measured here: combination with cisplatin, at 5 µM, stronger effect = higher value",-17.8%
same,inhibition,"[9]; BGB combo, at 5 µM",63.5%
same,inhibition,[9]; at 0.5 µM,-5% (inactive)
same,inhibition,"[9]; cisplatin combo, at 5 µM",55.9%
same,inhibition,[9]; [25],-7.6%
same,inhibition,[9]; [26],2.54%
same,inhibition,"[9]; single agent, at 5 µM",57.3%
same,inhibition,"[10]; BGB IC20 combo, at 0.005 µM",10.7%
same,inhibition,"[10]; BGB IC40 combo, at 0.005 µM",-98.8%
same,inhibition,"[10]; BGB IC40 combo, at 0.05 µM",52.7%
same,inhibition,[10]; at 0.5 µM,-16% (inactive)
same,inhibition,"[10]; cisplatin combo, at 0.05 µM",50.8%
same,inhibition,"[10]; cisplatin combo, at 0.5 µM",-17.9%
same,inhibition,"[10]; cisplatin combo, at 5 µM",-22.2%
same,inhibition,"[10]; measured here: 5 uM single agent, at 5 µM",-10.1%
same,inhibition,[11]; at 0.5 µM,7.35% (inactive)
same,inhibition,"[11]; measured here: with BGB IC20, at 0.5 µM",19.2%
same,inhibition,"[11]; measured here: with BGB IC20, at 5 µM",98.1%
same,inhibition,"[11]; measured here: with cisplatin IC20, at 0.5 µM",-7.65%
same,inhibition,"[11]; measured here: with cisplatin IC20, at 5 µM",89.2%
same,inhibition,"[11]; single agent, at 5 µM",91.7%
same,inhibition,[12]; at 0.5 µM,-3.06% (inactive)
same,inhibition,"[12]; measured here: BGB combination, at 0.5 µM",-13.7%
same,inhibition,"[12]; measured here: BGB combination, at 5 µM",65.6%
same,inhibition,"[12]; measured here: cisplatin combination, at 0.5 µM",6.41%
same,inhibition,"[12]; measured here: cisplatin combination, at 5 µM",80.2%
same,inhibition,[13]; at 0.5 µM,4.08% (inactive)
same,inhibition,"[13]; cisplatin combination, at 0.5 µM",-3.36%
same,inhibition,"[13]; cisplatin combination, at 5 µM",46.6%
same,inhibition,"[13]; measured here: BGB IC40 combination 0.05 uM, at 0.05 µM",-4.49%
same,inhibition,"[13]; single agent, at 5 µM",32.4%
same,inhibition,[14]; at 0.5 µM,1.56% (inactive)
same,inhibition,"[14]; cisplatin combo, at 5 µM",76%
same,inhibition,"[14]; measured here: BGB IC40 combination, at 0.05 µM",1.88%
same,inhibition,"[14]; measured here: combination with cisplatin, at 0.5 µM",32.9%
same,inhibition,"[14]; single agent, at 5 µM",33.3%
same,inhibition,[15]; at 0.5 µM,-12.7% (inactive)
same,inhibition,[15]; [25],-11.3%
same,inhibition,[15]; [26],-13.3%
same,inhibition,"[15]; single agent, at 0.05 µM",-17.3%
same,inhibition,"[15]; single agent, at 5 µM",99.7%
COc1ccc(F)c(F)c1C(=O)c1cnc(NC2CCN(S(C)(=O)=O)CC2)nc1N,AC50,[1],1.86 µM (active)
same,AC50,[2],2.64 µM (active)
same,AC50,[3],1.18 µM (active)
same,AC50,[4],2.09 µM (active)
same,outcome,[16],inactive
same,AC50,[5],3.72 µM (active)
same,IC50,[17],1.86 µM (active)
same,fold change,[6]; [19],0.981 (inactive)
same,fold change,[6]; [20],0.805
same,cell count,[6]; [21],1740
same,cell count,[6]; [22],1770
same,z-score,[7]; [23],2.86 (active)
same,z-score,[7]; [24],-3.07
C#Cc1cccc(Nc2ncnc3cc(OCCOC)c(OCCO)cc23)c1,AC50,[1],11.8 µM (active)
same,AC50,[2],6.62 µM (active)
same,AC50,[3],2.96 µM (active)
same,AC50,[4],7.42 µM (active)
same,outcome,[16],inactive
same,AC50,[5],2.63 µM (active)
same,fold change,[6]; [19],0.787 (inactive)
same,fold change,[6]; [20],0.554
same,cell count,[6]; [21],2660
same,cell count,[6]; [22],3380
same,z-score,[7]; [23],-0.467 (inactive)
same,z-score,[7]; [24],-0.287
same,viability,"[18]; at 0.000305 µM, OCI-C5x cells, with rucaparib 10 µM, 100% = cells with rucaparib alone",118% (inactive)
same,viability,"[18]; at 0.000305 µM, OCI-C5x cells, without rucaparib",140% (inactive)
same,viability,"[18]; at 0.000305 µM, OCI-P5x cells, with rucaparib 20 µM, 100% = cells with rucaparib alone",109% (inactive)
same,viability,"[18]; at 0.000305 µM, OCI-P5x cells, without rucaparib",119% (inactive)
same,viability,"[18]; at 0.00122 µM, OCI-C5x cells, with rucaparib 10 µM, 100% = cells with rucaparib alone",113% (inactive)
same,viability,"[18]; at 0.00122 µM, OCI-C5x cells, without rucaparib",143% (inactive)
same,viability,"[18]; at 0.00122 µM, OCI-P5x cells, with rucaparib 20 µM, 100% = cells with rucaparib alone",109% (inactive)
same,viability,"[18]; at 0.00122 µM, OCI-P5x cells, without rucaparib",114% (inactive)
same,viability,"[18]; at 0.00488 µM, OCI-C5x cells, with rucaparib 10 µM, 100% = cells with rucaparib alone",119% (inactive)
same,viability,"[18]; at 0.00488 µM, OCI-C5x cells, without rucaparib",127% (inactive)
same,viability,"[18]; at 0.00488 µM, OCI-P5x cells, with rucaparib 20 µM, 100% = cells with rucaparib alone",106% (inactive)
same,viability,"[18]; at 0.00488 µM, OCI-P5x cells, without rucaparib",109% (inactive)
same,viability,"[18]; at 0.0195 µM, OCI-C5x cells, with rucaparib 10 µM, 100% = cells with rucaparib alone",108% (inactive)
same,viability,"[18]; at 0.0195 µM, OCI-C5x cells, without rucaparib",120% (inactive)
same,viability,"[18]; at 0.0195 µM, OCI-P5x cells, with rucaparib 20 µM, 100% = cells with rucaparib alone",103% (inactive)
same,viability,"[18]; at 0.0195 µM, OCI-P5x cells, without rucaparib",107% (inactive)
same,viability,"[18]; at 0.0781 µM, OCI-C5x cells, with rucaparib 10 µM, 100% = cells with rucaparib alone",113% (inactive)
same,viability,"[18]; at 0.0781 µM, OCI-C5x cells, without rucaparib",129% (inactive)
same,viability,"[18]; at 0.0781 µM, OCI-P5x cells, with rucaparib 20 µM, 100% = cells with rucaparib alone",96.3% (active)
same,viability,"[18]; at 0.0781 µM, OCI-P5x cells, without rucaparib",106% (inactive)
same,viability,"[18]; at 0.313 µM, OCI-C5x cells, with rucaparib 10 µM, 100% = cells with rucaparib alone",100% (active)
same,viability,"[18]; at 0.313 µM, OCI-C5x cells, without rucaparib",102% (inactive)
same,viability,"[18]; at 0.313 µM, OCI-P5x cells, with rucaparib 20 µM, 100% = cells with rucaparib alone",97.1% (active)
same,viability,"[18]; at 0.313 µM, OCI-P5x cells, without rucaparib",100% (inactive)
same,viability,"[18]; at 1.25 µM, OCI-C5x cells, with rucaparib 10 µM, 100% = cells with rucaparib alone",78.3% (active)
same,viability,"[18]; at 1.25 µM, OCI-C5x cells, without rucaparib",95.1% (active)
same,viability,"[18]; at 1.25 µM, OCI-P5x cells, with rucaparib 20 µM, 100% = cells with rucaparib alone",85.9% (active)
same,viability,"[18]; at 1.25 µM, OCI-P5x cells, without rucaparib",93.4% (active)
same,viability,"[18]; at 5 µM, OCI-C5x cells, with rucaparib 10 µM, 100% = cells with rucaparib alone",54.8% (active)
same,viability,"[18]; at 5 µM, OCI-C5x cells, without rucaparib",52.7% (active)
same,viability,"[18]; at 5 µM, OCI-P5x cells, with rucaparib 20 µM, 100% = cells with rucaparib alone",68.7% (active)
same,viability,"[18]; at 5 µM, OCI-P5x cells, without rucaparib",64.5% (active)
